High-throughput results: PubChem, several laboratories
TROY NFkB inh = inhibitors of TROY-dependent NF-kB signaling. AID 1347056. inhibition, % at 10 µM. hit rate 0.98% among 360,000. Q293 LMP1-TROYcd NF-kB luciferase reporter, 4 h;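 active = compounds whose plate-normalised and pattern-corrected inhibition of the luciferase reporter signal at the single screening dose is 50% or more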
TRPM1 prom inh = inhibitors of MITF-driven TRPM1 promoter in melanoma cells. AID 488899. hit rate 0.83% among 330,000. SK-MEL-5 TRPM1 promoter luciferase, 24 h. inhibition, % at 12.5 µM;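 active = mean inhibition across replicates of 60% or more, whatever share of single replicates reaches that level; inconclusive = some that reach 60%, reason not given; inactive = mean inhibition across replicates below 60%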
TWEAK-Fn14 inh = inhibitors of TWEAK-Fn14 interaction signaling; TWEAK-stimulated Fn14 reporter cells, luciferase luminescence, 8 h; inhibition, % at 10 µM; hit rate 2% among 360,000; in the data active = inhibition above about 50%
EBV LMP1 NFkB = reduces LMP1-driven NF-kappaB luciferase signal; LMP1-induced NF-kappaB luciferase reporter cells, luminescence; AID 504558; hit rate 0.69% among 350,000; inhibition, % at 12.5 µM; in the data active = inhibition above about 41%; inconclusive = no clear call, values can overlap the other calls
LGR2 antag = inhibitors of bursicon-induced Drosophila LGR2 receptor cAMP signaling; AID 720647; hit rate 0.35% among 380,000; inhibition, % at 9.99 µM; HEK293 LGR2, CRE-luciferase, bursicon-stimulated, 4 h;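 active = drop in luminescence signal, shown as inhibition above about 50% in the replicate tests, limit read from the data, passing the limit was not always enough; inconclusive = probably only some replicates passing the limit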;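 note: agonist challenge used bursicon conditioned medium at about half maximal strength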
MITF TRPM1 HTS = activators of MITF-driven TRPM1 promoter activity in SK-MEL-5 cells; SK-MEL-5 TRPM1-promoter luciferase, 24 h; % of positive control, neutral wells = 0; activation, % at 12.5 µM; hit rate 0.75% among 300,000;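 active = mean activation of at least 80% with every replicate also reaching 80%; inconclusive = mean reaches 80% but some replicate falls short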
Hits are given with their value; n = inactive; u = inconclusive; x = no result shown. The list is not random: actives were taken first. Their share in the collection is about 3%.

SMILES	TROY NFkB inh	TRPM1 prom inh	TWEAK-Fn14 inh	EBV LMP1 NFkB	LGR2 antag	MITF TRPM1 HTS
COc1ccc2c3c(n(C)c2c1)[C@H](CO)NCC31CCN(CC2CC2)CC1	x	x	x	x	n	x
CC(=O)c1c(O)cc2c3c1OC(C)(C)C1CCC(C)(CC31)O2 (stereo not given)	n	x	79	n	n	x
O=C(Nc1ccc(Nc2ccccc2)cc1)c1ccc(Cl)cc1Cl	n	x	n	x	n	x
CCC(=O)OCOc1ccc(/C=C2/CCC(CN(C)C)C2=O)cc1 (stereo not given)	n	66.9	n	n	x	n
C[C@@H]1CN([C@@H](C)CO)S(=O)(=O)c2ccc(/C=C/c3ccccc3)cc2O[C@@H]1CN(C)Cc1ccc(C(=O)O)cc1	n	x	n	55	n	x
O=C(N/N=C/c1coc2ccccc2c1=O)c1ccccc1Br	n	n	58	n	n	n
COc1ccc2nc(NC(=O)c3cc(C)oc3C)sc2c1	n	n	n	n	x	96.1
CCNC(=O)[C@@H]1[C@@H](CO)[C@@H]2Cn3c(ccc(C4=CCCCC4)c3=O)[C@@H]2N1C(=O)CC1CC1	x	x	x	x	n	x
COc1ccccc1Cc1c(-c2ccco2)nc2c(C)cc(Br)cn12	n	x	69	x	x	x
c1ccc(CCN2CCN(c3ncnc4c3cnn4-c3ccccc3)CC2)cc1	n	n	n	n	x	x
COc1ccc2[nH]c3c(=O)n(CCCCC(=O)N4CCC(C(N)=O)CC4)c(=S)[nH]c3c2c1	n	n	n	65	n	n
O=C(c1cc(-c2ccccc2Cl)nc2ccc(Br)cc12)N1CCN(c2ccccn2)CC1	69	n	58	n	68	n
Cc1ccc(N(C)S(=O)(=O)c2cccc(C(=O)OCC(=O)c3c(N)n(C)c(=O)n(C)c3=O)c2)cc1	51.6	n	n	n	n	n
COc1ccc(NC(=O)N2[C@@H]3CNC[C@H]2C3c2ccc(-c3ccc(C)cc3)cc2)cc1 (stereo not given in full)	x	x	x	x	n	x
O=C(CSc1nnc(SCc2cccc3ccccc23)s1)N/N=C/c1c[nH]c2ccccc12	n	n	55.7	n	n	n
CCOC(=O)CSc1nc2sc(C)c(C)c2c(=O)[nH]1	n	n	n	n	n	n
CN1C(=O)C2C=CC1C1C(=O)N(c3ccccc3)C(=O)C21 (stereo not given)	n	n	n	n	x	89
CC1CCC(C(C)C)C(OC(=O)C[n+]2cccc(C(N)=O)c2)C1 (stereo not given)	n	n	n	n	x	n
O=C(O)c1ccc2cc(-c3ccccc3)[nH]c2c1	n	n	98	n	x	x
COc1cccc(NC(=O)COc2ccc(Br)c(C)c2)c1	n	n	n	n	n	x
O=C(Nc1nc(-c2nc3ccccc3s2)cs1)c1ccc(S(=O)(=O)N2CCOCC2)cc1	64.2	n	77.8	n	u	n
O=[N+]([O-])c1cccc2nc3ccccc3c(NCCCn3ccnc3[N+](=O)[O-])c12	n	82	n	n	x	x
Cc1ccc(C)c(N=Nc2ccc(O)c3ncccc23)c1	77.9	63.6	81.4	61.3	52.0	n
O=C(Nc1ccc(-c2nc3cccnc3s2)cc1)c1ccc(Cl)nc1	n	n	n	n	n	89
C#CCn1c(S(=O)(=O)Cc2ccc(F)cc2)nc(-c2ccccc2)c1-c1ccccc1	n	n	n	43	x	n
SMILES	TROY NFkB inh	TRPM1 prom inh	TWEAK-Fn14 inh	EBV LMP1 NFkB	LGR2 antag	MITF TRPM1 HTS
CN(C)CC(=O)Nc1ccc2c(c1)[C@@H]1C[C@H](CC(=O)NCCc3ccccc3)O[C@H](CO)[C@@H]1O2	x	x	x	x	n	x
CCC(=O)N1[C@@H]2c3ccc(-c4ccccc4)c(=O)n3C[C@@H]2[C@@H](CO)[C@@H]1C(=O)N(C)C	x	x	x	x	n	x
Nc1nc(CSCc2ccccc2)nc(N2CCOCC2)n1	x	n	61.1	n	x	n
C[C@H](CO)N1C[C@H](C)[C@H](CN(C)Cc2ccc(-c3ccccc3)cc2)Oc2ncc(C#C[C@@H](C)O)cc2C1=O	x	x	x	x	n	x
Cc1ccc(C(=O)CSc2nccn2-c2ccccc2)cc1	51	n	n	n	x	n
C[C@@H]1CN([C@@H](C)CO)S(=O)(=O)c2ccc(C#Cc3cccnc3)cc2O[C@H]1CN(C)C(=O)CN(C)C	x	x	x	x	n	x
CC(C)Oc1cc(F)ccc1-c1cc(C(=O)Nc2cccc(C(F)(F)F)c2)[nH]n1	55	x	70	x	n	x
C[C@@H]1CN([C@@H](C)CO)C(=O)Cc2cc(NC(=O)Nc3ccc4c(c3)OCO4)ccc2O[C@H]1CN(C)C(=O)Nc1ccc2c(c1)OCO2	x	x	x	x	n	x
COc1ccc2nc(N)sc2c1	n	n	n	n	n	n
Cc1cc(C)c2cc(C#N)c(N3CCCN(C(=S)NCCCN(C)C)CC3)nc2c1	n	88	n	n	n	n
